# Assay outcomes deposited in PubChem BioAssay by The Scripps Research Institute Molecular Screening Center.
# MITF inh: MITF inhibitors, primary screen, biochemical, AlphaScreen, human; Microphthalmia-associated transcription factor (Homo sapiens), O75030; AlphaScreen MITF homodimerization, bead proximity signal; inhibition, % at 2.6 µM; hit rate 0.91% among 650,000; AID 1259374, 2018; in the data active = inhibition above about 50%;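 also: 0% = vehicle wells with protein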
# FBW7 activator: FBW7 E3 ligase activators, primary screen, biochemical, AlphaScreen, human | AlphaScreen FBW7–phospho-cyclin E peptide binding, activator screen | normalized activity (activation), % at 26.1 µM | hit rate 0.13% among 650,000; in the data active = normalized activity above about 1.9%;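 also: purified mutant Fbw7 with reduced substrate affinity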
# Target sequence (Q969H0 whole entry, looked up): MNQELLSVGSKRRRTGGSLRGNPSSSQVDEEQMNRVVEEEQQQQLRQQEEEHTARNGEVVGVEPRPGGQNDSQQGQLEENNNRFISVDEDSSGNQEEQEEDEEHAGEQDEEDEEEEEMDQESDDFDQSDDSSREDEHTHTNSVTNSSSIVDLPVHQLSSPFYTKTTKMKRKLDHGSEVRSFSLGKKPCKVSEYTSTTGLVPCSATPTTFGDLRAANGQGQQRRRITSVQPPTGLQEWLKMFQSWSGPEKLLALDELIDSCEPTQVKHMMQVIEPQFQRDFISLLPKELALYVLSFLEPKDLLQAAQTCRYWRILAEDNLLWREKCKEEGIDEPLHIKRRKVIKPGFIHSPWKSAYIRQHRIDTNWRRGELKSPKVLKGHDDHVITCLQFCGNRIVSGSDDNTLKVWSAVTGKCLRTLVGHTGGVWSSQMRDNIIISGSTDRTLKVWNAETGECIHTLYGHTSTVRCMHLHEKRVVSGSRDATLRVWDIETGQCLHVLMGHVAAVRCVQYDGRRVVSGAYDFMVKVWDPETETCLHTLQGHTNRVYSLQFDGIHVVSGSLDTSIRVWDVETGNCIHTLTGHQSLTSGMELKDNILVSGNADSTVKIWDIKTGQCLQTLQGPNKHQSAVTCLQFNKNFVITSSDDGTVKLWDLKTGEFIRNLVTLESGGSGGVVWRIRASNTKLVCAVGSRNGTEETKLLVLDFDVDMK
# TEAD-YAP block: TEAD-YAP interaction inhibition, primary screen, TEAD-YAP interaction inhibitor project, luminescence, HEK-TIYL cells. TEAD-Gal4/YAP UAS-luciferase luminescence. inhibition, % at 9.12 µM. hit rate 1.4% among 640,000. AID 1259422, 2018; in the data active = inhibition above about 32%;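 also: 0% = median of test compound wells and 100% = reference inhibitor wells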
# GPR151 ag: activators of human GPR151, primary screen, cell-based, PathHunter beta-arrestin, luminescence; hit rate 1% among 650,000; PathHunter beta-arrestin GPR151 cells; activation, % at 11.2 µM; AID 1508602, 2020; G-protein coupled receptor 151 (Homo sapiens), Q8TDV0; in the data active = activation above about 4.9%;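 also: 0% = median of compound wells and 100% = cells with positive control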
# The depositor's hits bear a star. Compounds with a hit are over-represented: about 3.4% of the library has one in this group of screens.
SMILES,MITF inh,FBW7 activator,TEAD-YAP block,GPR151 ag
CC(=O)C1=C(O)C(=O)N(CCN2CCOCC2)C1/C=C/c1ccccc1 (stereo not drawn),1,0,2,1
O=C(Nc1ccc(O)cc1)c1ccc2ccccc2c1,-2,0,47*,-1
COc1ccc(S(=O)(=O)N2CCSC2c2cc(OC)c(OC)cc2OC)cc1 (stereo not drawn),-3,0,43*,0
N#Cc1cc2c(nc1SCC(=O)Nc1nc3ccccc3s1)CCC2,3,0,90*,1
COc1cc(C(=O)/C=C/Nc2ccc(C(=O)O)cc2)cc(OC)c1OC,-8,0,-3,0
O=[N+]([O-])c1ccccc1CN1CCc2ccccc2C1,21,0,11,2
CCOc1ccc(Nc2nc(-c3ccc(OC)c(OC)c3)c(CC(=O)O)s2)cc1,0,0,34*,1
COc1cccc(CNC(=O)c2cnc3ccc(-c4cn[nH]c4)cn23)c1,0,0,88*,0
COC(=O)Cc1nc(Nc2cccc(C)c2)c2c(C)c(C)sc2n1,1,0,11,0
CCC(C)N1C(=O)S/C(=C/c2cc(C)n(-c3ccccn3)c2C)C1=O (stereo not drawn),7,0,41*,2
CC(C)N(CCNc1nc(-c2ccc(N3CCOCC3)nc2)nc2c1ncn2C(C)C)C(C)C,-14,0,19,3
CC(=O)NC(c1ccc(Br)cc1)c1ccc2cccnc2c1O (stereo not drawn),-33,0,83*,-1
CCOc1ccc(Nc2nc(-c3ccccc3)c(C(=O)Nc3cccc(OC)c3)s2)cc1,-6,0,-12,0
COc1ccc(-c2cc(C(=O)N/N=C/c3c(C)[nH]c4ccccc34)[nH]n2)cc1OC,9,0,45*,1
CCOC(=O)CN1C(c2ccccc2F)Nc2ccc(Br)cc2C1c1ccccc1 (stereo not drawn),0,0,5,-2
O=C(Nc1cc(Cl)ccc1O)c1ccc(Cl)c(C(=O)c2ccc(Cl)cc2)c1,16,0,33*,-1
COCCn1c(SCC(=O)NCc2ccc(F)cc2)nc2c(c1=O)SC(C)C2 (stereo not drawn),-5,0,-2,-1
COc1cccc(C2N(c3ccc(C)cc3)N=C(C(C)=O)N2c2cccc(C)c2)c1OCc1ccccc1 (stereo not drawn),3,0,68*,2
COc1cc(OC)cc(C(=O)N2CCN(Cc3ccc(OC)c(OC)c3)CC2)c1,35,0,3,1
Cc1cccc(N2C(=O)SC(Nc3ccc(Cl)cc3)C2=O)c1 (stereo not drawn),8,0,1,-1
O=c1[nH]nc(Cc2ccccc2)c2ccccc12,4,0,-13,0
CC(=O)Nc1ccc(N=Nc2ccc(O)cc2)cc1,7,0,56*,-2
CCOC(=O)c1ccc(NC(=O)/C(C#N)=C/c2ccc(C3CC3C)o2)cc1 (stereo not drawn),13,0,41*,1
Oc1cccc2ccc(/C=C/c3cc4c(cc3Cl)OCO4)nc12,0,0,68*,-7
Nc1ccc(-c2nc3ccc(O)cc3[nH]2)cc1,-9,0,77*,-5
SMILES,MITF inh,FBW7 activator,TEAD-YAP block,GPR151 ag
CCOc1ccc(C(=O)NCCS(=O)(=O)N2CCN(c3ccc(F)cc3)CC2)cc1OCC,10,0,0,-1
Cc1noc(C)c1-c1nc2ncnc(Nc3ccc(N4CCOCC4)cc3)c2[nH]1,13,0,33*,-1
OCc1nc2ccc(Cc3ccc4nc(CO)[nH]c4c3)cc2[nH]1,3,0,14,4
O=c1oc2ccc(Cl)cc2c(=O)n1-c1cccc([N+](=O)[O-])c1,-1,0,75*,-3
Cc1cc(C)n2nc(C(=O)N/N=C/c3cc(Cl)ccc3O)nc2n1,56*,-1,18,0
COc1ccc(-c2cc3nc4c(c(N5CCC(O)CC5)n3n2)CCCC4)cc1,-3,0,38*,1
O=C(C1CC1)N1CCc2cc(Br)cc(S(=O)(=O)Nc3cccc(F)c3)c21,11,0,42*,1
COc1ccc(Cl)cc1C(=O)Nc1ccc2oc(-c3ccc(F)cc3)nc2c1,1,0,-1,0
Cc1cc(C)nc(/N=C(\N)Nc2ccc(C(C)C)cc2)n1,-2,0,35*,2
NC(=O)N(N)c1nc(N2CCCC2)nc(N(c2ccccc2)c2ccccc2)n1,10,0,-7,0
CN(C)c1ccc(C(CNC(=O)Cc2ccc(F)cc2)N2CCN(c3ccccc3)CC2)cc1 (stereo not drawn),72*,0,-1,1
O=C1N=C(N2CCOCC2)S/C1=C/c1ccc(O)cc1,8,0,47*,0
Cc1cc(C)nc(Oc2ccc(N)cc2)n1,16,1.9*,52*,0
Cc1c(Cl)cccc1N1CC(c2nc3ccccc3n2C)CC1=O (stereo not drawn),-7,0,16,2
COc1ccc(C2CC(=O)C3=C(C2)NC(C)=C(C(=O)OC(C)C)C3c2ccccc2OC(C)C)cc1 (stereo not drawn),8,2.4*,-7,0
C/C(=N/NC(=O)c1ccccn1)c1cccc([N+](=O)[O-])c1,18,0,-21,-3
CCOC(=O)C1=C(N)Oc2ccc3ccccc3c2C1c1ccccc1[N+](=O)[O-] (stereo not drawn),-8,0,1,0
Oc1ccc(CNc2ccc(Cl)cc2)c2cccnc12,49,-1,26,-2
Cc1cc2c(cc1S(=O)(=O)N(Cc1ccccc1)C(C)C)OCCN2C,4,0,-9,-1
CC(C)(C)C1CCc2c(sc3nc(CCC(=O)N4CCN(c5ccc(F)cc5)CC4)[nH]c(=O)c23)C1 (stereo not drawn),-4,1,52*,-1
COc1cccc(/C=N/NC(=O)COc2cc(C)ccc2C(C)C)c1O,1,0,57*,0
CC(=O)c1ccc(NC(=O)c2ccccn2)cc1,16,0,87*,-9
Cc1nc2sccn2c1CN1CCN(CCc2ccccc2)C(CCO)C1 (stereo not drawn),19,0,-5,-2
N=C1/C(=C/c2cn(CCOc3ccc(C4CCCCC4)cc3)c3ccccc23)C(=O)N=C2SC(C(F)(F)F)=NN12,13,0,10,0
N#Cc1cc2cc3c(cc2nc1SCC(=O)NCc1ccc2c(c1)OCO2)OCCO3,18,0,50*,0
SMILES,MITF inh,FBW7 activator,TEAD-YAP block,GPR151 ag
Cc1nc2nc(SCC(=O)Nc3ccc(Br)cc3)nn2c(C)c1Cc1ccc(F)cc1Cl,-4,0,-1,-1
O=S(=O)(NCc1ccccc1)c1cccc(S(=O)(=O)c2ccccc2)c1,-10,0,-2,3
COc1ccccc1CNc1ccccc1F,-8,2.2*,9,-1
COc1ccc(-c2cn3c4c(=O)n(C)c(=O)n(C)c4nc3n2CCc2ccc(OC)c(OC)c2)cc1,1,0,15,1
CCOc1ccc(-n2c(N)c(C(=O)Nc3ccccc3C)sc2=S)cc1,13,0,7,0
COc1ccc(CNC(=O)C(=O)N/N=C/c2cccc(OC)c2O)cc1,53*,0,10,-1
Cc1noc(C)c1CN1CCN(C(=O)c2cc(=O)c3ccccc3o2)CC1,10,0,-4,1
